In the library only some 3.2% were active in any assay of this set; here they are far more common.
CRFBP-R2 agonist: CRF-BP/CRF-R2 complex agonism. hit rate 0.46% among 350,000. activation, % at 13.2 µM. HEK293 CRF-R2/CRF-BP, calcium dye fluorescence (FLIPR); percent of saturating CRF peptide response. AID 588473;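 active means activation of at least 50%, plus an integration ratio under a set limit after plate pattern correction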;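 further: plate controls were neutral control wells without compound for no effect and CRF at EC100 for full effect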
aDG glyco act: alpha-DG glycosylation activation. Pro5-aDG cells, alpha-DG glycosylation AlphaScreen (IIH6); 0% Pro5, 100% B10-LARGE cell signal. hit rate 0.22% among 360,000. activation, % at 10 µM;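 active means activation of at least 8% versus controls, or a plate z-score of at least 8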;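 further: Pro5 are CHO cells carrying HIG-tagged alpha-DG that lacks glycosylation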
FAS-TE inh: inhibitors of human fatty acid synthase thioesterase domain. P49327. recombinant FAS-TE, OMFH fluorogenic substrate, fluorescence endpoint. inhibition, % at 15 µM. hit rate 0.67% among 360,000. AID 602261;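 active means compounds whose normalised, plate-corrected inhibition of enzyme fluorescence in the single-dose primary screen is 50% or more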;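 further: 0% = DMSO with enzyme and 100% = substrate without enzyme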
PfG6PD inh: PfG6PD (Plasmodium falciparum) enzyme inhibition; PfGluPho enzyme, NADPH resazurin-diaphorase fluorescence; inhibition, % at 20 µM; hit rate 0.78% among 350,000; AID 504690;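 active means inhibition reaching at least a set limit at 20 µM in the primary screen, cut at about 59% in these data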;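 further: 0% = DMSO wells with substrate and 100% = DMSO wells lacking glucose-6-phosphate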
CRFR2-BP antag: antagonists of CRF-binding protein/CRF-R2 receptor complex. HEK293 CRF-R2/CRF-BP, CRF-induced calcium fluorescence. hit rate 0.59% among 350,000. inhibition, % at 11.8 µM;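 active means inhibition of the ligand-induced calcium signal above about 50% at the single tested concentration, limit read from the data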
Cardio protect: modulators protecting cardiomyocytes from myocardial damage. H9c2 cardiomyocytes, H2O2 injury protection, ATPLite, 2 h. protection from H2O2 cell death, % at 20 µM. AID 588492. hit rate 0.63% among 360,000;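 active means compounds giving at least 50% protection of heart cells from peroxide-induced death in the single-dose screen, raw or plate-pattern-corrected value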;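 further: 0% = DMSO wells with peroxide and 100% = DMSO wells without peroxide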
Starred values were filed as active, the others as inactive; · = not tested or not shown.

SMILES	CRFBP-R2 agonist	aDG glyco act	FAS-TE inh	PfG6PD inh	CRFR2-BP antag	Cardio protect
CC(=O)C(=Cc1ccc(C(=O)O)cc1)C(C)=O	-1	0	-3	1	9	0
Cc1cccc(N2CC(O)(c3cccs3)[N+]3=C2CCCC3)c1 (stereo unspecified)	2	0	-6	-6	94*	-6
CC(C)(C)c1nnc(N/N=C/c2ccccc2O)n(N)c1=O	-2	2	0	-15	-25	52*
CCCCNC(=O)c1cn(C)c2ccc(S(=O)(=O)N3CC(C)CC(C)C3)cc2c1=O (stereo unspecified)	1	0	36	-1	-1	-5
C[C@]12C(=O)N(c3ccccc3)C(=O)N1[C@@H]1c3ccccc3OC[C@@H]1[C@H]2c1ccccc1	-2	0	20	-5	-7	4
COc1ccccc1NS(=O)(=O)c1cc(NC(=O)c2[nH]c(C)c(C(C)=O)c2C)ccc1N1CCOCC1	-2	0	22	34	30	22
Cc1cc(NC(=O)COc2ccccc2C)no1	1	0	-4	16	-11	-3
COc1ccc(OC)c(NC(=O)COC(=O)CSc2ccc(Cl)cc2)c1	-1	0	-3	-13	10	1
CC(C)OC(=O)CSc1nc(Cc2cccs2)nc2ccccc12	-6	0	20	13	-16	-3
Nc1cc2c3c(cccc3c1)C(=O)N(CCN1CCCC1)C2=O	66*	0	-11	2	-56	18
COc1ccc(CN2C(=O)c3cccnc3C2=O)cc1S(=O)(=O)N(C)c1ccc(C)cc1	1	0	6	-4	-7	4
COc1ccc(F)cc1S(=O)(=O)NCC(=O)NCc1cc(=O)n(C)c(=O)n1C	0	0	-6	-11	76*	2
CC(C)(C)C1CCC(=O)N(CCOc2ccccc2)CC1 (stereo unspecified)	0	0	-1	2	5	-1
C/C(=N\NC(=O)c1ccccc1OCc1ccc(F)cc1)c1ccccn1	-1	0	39	29	6	53*
O=C1NC(=O)C(c2ccccc2)(C2CCCC2)N1 (stereo unspecified)	1	0	-4	1	-6	1
CC1CCN(Cc2nc3c(c(=O)n(C)c(=O)n3C)n2CCCc2ccccc2)CC1	0	0	3	3	6	56*
N#CC(C#N)=C(Nc1ccc(F)cc1)SCc1cccc(Br)c1	42	0	48	-18	69*	-17
COc1cc(C(=O)Nc2ccc(C)cn2)ccc1OCC(=O)N1CCOCC1	0	0	-4	-2	5	0
COc1ccc(OC)c(S(=O)(=O)NC(=O)C2(C)CCN2C(=O)CC2CCCC2)c1 (stereo unspecified)	·	0	-7	·	·	3
CCN(c1ccccc1)S(=O)(=O)c1ccc(NC(=O)c2ccco2)cc1	-2	2	9	0	77*	5
Cc1c(C#N)c(N)nc2c3c(sc12)NC(=O)CC3c1ccccc1 (stereo unspecified)	-1	0	-2	-17	-5	50*
COC(=O)c1ccc(CSc2ccccc2NC(=S)Nc2cccc(SC)c2)o1	-1	0	15	28	14	-9
O=C(NCc1cc(C(F)(F)F)ccc1Cl)c1cccc2c1C(=O)c1ccc(N3CCC(Cc4ccccc4)CC3)cc1S2(=O)=O	73*	0	-104	23	-27	3
CC(=O)Oc1c(Br)cc(N(C(C)=O)S(=O)(=O)c2ccccc2)c2ccccc12	-6	3.0*	20	44	2	-17
COCC(=O)N(C)[C@H]1C[C@H]2c3cc(N4CCN(C)CC4)ccc3CCN2C(=O)[C@H]1[C@H](C)O	-1	0	-10	-5	111*	1
SMILES	CRFBP-R2 agonist	aDG glyco act	FAS-TE inh	PfG6PD inh	CRFR2-BP antag	Cardio protect
O=C(Cc1ccc(F)cc1)OCN1C(=O)c2ccccc2C1=O	-1	0	20	-3	7	1
COc1ccc(C2c3c(-c4ccccc4O)n[nH]c3C(=O)N2Cc2ccco2)cc1 (stereo unspecified)	-3	0	-89	3	136*	0
COc1cc2cc(CN(CCc3cccc(C)c3)C(=S)NCCCN3CCOCC3)c(=O)[nH]c2cc1OC	0	0	-3	-8	-4	11
CCCN(C(=O)c1cc(Cl)nc2ccccc12)C1CCS(=O)(=O)C1 (stereo unspecified)	-2	0	-4	-4	75*	0
COc1ccc(C(O)P(=O)(OCCC(C)C)c2ccc(N(C)C)cc2)cc1 (stereo unspecified)	-2	0	2	-13	-8	3
COc1ccc(OC)c(/C=C2/Sc3ccccc3C2=O)c1	197*	1	-23	-6	-207	-4
COc1cc(-c2nnc(-c3cc(OC)c(OC)c(OC)c3)o2)cc(OC)c1OC	-2	0	-6	10	5	66*
CCCCN(C(=O)c1ccc2c(c1)S(=O)(=O)N=C1CCCCCN12)c1c(N)n(CCCC)c(=O)[nH]c1=O	-1	0	-3	-5	96*	2
N#C/C(=N\Nc1ccc(Cl)cc1)C(=O)c1ccsc1	32	0	4	-25	26	-14
CN1C(=O)c2cccc3c(N(C)C)ccc(c23)C1=O	55*	0	-35	-1	-44	6
Cc1ccc(S(=O)(=O)/N=C(/Nc2cccc(C(=O)O)c2)c2ccccc2)cc1	0	0	-1	-23	-17	0
COC(=O)c1sc(S(=O)(=O)Nc2c(C)nn(C)c2C)c(C(=O)OC)c1C	2	0	-7	0	3	2
C[C@@]12C(=O)Nc3ccc(F)cc3C(=O)N1[C@H]1c3cc(Br)ccc3OC[C@@H]1[C@@H]2c1ccccc1	4	0	89*	5	2	-7
O=C(NCC1CCCO1)C(=O)NCC1CCCN1S(=O)(=O)c1ccccc1 (stereo unspecified)	-3	0	-3	-6	11	6
COc1ccc(N2CCN(C(=O)c3cc(=O)c4cc(C)c(C)cc4o3)CC2)cc1	-1	0	12	8	111*	0
COc1cccc(/C=N/NC(=O)c2ccncc2)c1OC(=O)c1ccc(Br)cc1	2	1	9	7	0	55*
CS(=O)(=O)c1ccc(-c2csc(C(O)(c3ccccc3)C(F)(F)F)n2)cc1 (stereo unspecified)	·	0	32	·	·	-3
O=C1/C(=C/c2ccc(O)cc2)SC(=S)N1Cc1cccnc1	107*	-1	-10	-5	-51	-7

Screening data from PubChem BioAssay.
